# PMC4081100, “A DNA-binding-site landscape and regulatory network analysis for NAC transcription factors in Arabidopsis thaliana”
# What was measured:
# Experiment in all cases: universal protein binding microarray (PBM); transcription factors of Arabidopsis thaliana; high values mean tight binding
# GST-VND3 NAC domain = target: T1, GST-VND3 NAC domain (Arabidopsis thaliana, UniProt Q9FH59 12-162); details: protein: recombinant; tags: GST; chain copies: 2; dsDNA, one strand shown
# T1 sequence: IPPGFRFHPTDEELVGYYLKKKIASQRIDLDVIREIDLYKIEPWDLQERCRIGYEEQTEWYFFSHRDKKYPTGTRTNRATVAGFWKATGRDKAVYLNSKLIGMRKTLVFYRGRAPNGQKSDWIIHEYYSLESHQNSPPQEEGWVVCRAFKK
# How it was run: (§1)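 Each value is a normalised enrichment score (E-score) describing binding. The GST-tagged proteins, NAC-domain, full-length or DNA-binding-domain, were induced in cells (zinc-finger proteins with zinc acetate added) and purified on glutathione–Sepharose 4B. They were applied at 200 to 500 nM final, in duplicate, to double-stranded custom all-10-mer Agilent 4 × 180K arrays, and gapped and ungapped 8-mers were scored.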
# GST-WRKY1(266-371) = GST-WRKY1(266-371) (Arabidopsis thaliana, UniProt Q9SI37 266-371); details: protein: recombinant; tags: GST; dsDNA, one strand shown
# How it was run: as §1
# GST-NTL6(1-168) = GST-NTL6(1-168) (Arabidopsis thaliana, UniProt Q9SCK6 1-168); details: protein: recombinant; tags: GST; chain copies: 2; dsDNA, one strand shown
# How it was run: as §1
# GST-ANAC019 NAC domain = target: T2, GST-ANAC019 NAC domain (Arabidopsis thaliana, UniProt Q9C932 14-162); details: protein: recombinant; tags: GST; chain copies: 2; dsDNA, one strand shown
# T2 sequence: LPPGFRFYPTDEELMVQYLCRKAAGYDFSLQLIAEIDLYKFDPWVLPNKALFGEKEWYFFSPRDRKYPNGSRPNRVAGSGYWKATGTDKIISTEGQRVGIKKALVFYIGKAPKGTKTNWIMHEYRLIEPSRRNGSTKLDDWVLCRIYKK
# How it was run: as §1
# GST-ANAC055(1-171) = target: T3, GST-ANAC055(1-171) (Arabidopsis thaliana, UniProt Q9LDY8 1-171); details: protein: recombinant; tags: GST; chain copies: 2; dsDNA, one strand shown
# T3 sequence: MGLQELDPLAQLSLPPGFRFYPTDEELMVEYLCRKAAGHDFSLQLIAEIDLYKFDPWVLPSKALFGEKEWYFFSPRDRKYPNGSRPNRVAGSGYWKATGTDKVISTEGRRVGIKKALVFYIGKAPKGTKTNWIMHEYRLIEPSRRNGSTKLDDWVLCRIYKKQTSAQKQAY
# How it was run: as §1
# GST-ATAF1 NAC domain = target: T4, GST-ATAF1 NAC domain (Arabidopsis thaliana, UniProt Q39013 7-158); details: protein: recombinant; tags: GST; chain copies: 2; dsDNA, one strand shown
# T4 sequence: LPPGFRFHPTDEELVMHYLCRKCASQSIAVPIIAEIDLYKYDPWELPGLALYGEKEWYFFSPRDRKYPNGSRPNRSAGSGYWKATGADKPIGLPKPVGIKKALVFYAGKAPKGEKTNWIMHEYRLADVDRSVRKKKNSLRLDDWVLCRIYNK
# How it was run: as §1
# GST-NTL8 NAC domain = target: T5, GST-NTL8 NAC domain (Arabidopsis thaliana, UniProt Q9XIN7 14-156); details: protein: recombinant; tags: GST; chain copies: 2; dsDNA, one strand shown
# T5 sequence: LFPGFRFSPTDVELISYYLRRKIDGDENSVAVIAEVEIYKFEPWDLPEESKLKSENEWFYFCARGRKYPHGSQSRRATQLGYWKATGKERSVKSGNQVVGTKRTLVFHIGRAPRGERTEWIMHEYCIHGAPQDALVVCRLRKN
# How it was run: as §1
# GST-VND7 NAC domain = target: T6, GST-VND7 NAC domain (Arabidopsis thaliana, UniProt Q9C8W9 9-158); details: protein: recombinant; tags: GST; chain copies: 2; dsDNA, one strand shown
# T6 sequence: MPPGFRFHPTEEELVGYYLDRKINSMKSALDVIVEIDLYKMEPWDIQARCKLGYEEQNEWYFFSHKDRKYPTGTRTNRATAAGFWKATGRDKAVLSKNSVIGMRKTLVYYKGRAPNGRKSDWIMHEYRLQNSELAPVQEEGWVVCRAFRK
# How it was run: as §1
# [1] = target: T7, GST-ANAC092(1-285) full length (Arabidopsis thaliana, UniProt Q9FKA0 1-285); details: protein: recombinant; tags: GST; chain copies: 2; dsDNA, one strand shown
# T7 sequence: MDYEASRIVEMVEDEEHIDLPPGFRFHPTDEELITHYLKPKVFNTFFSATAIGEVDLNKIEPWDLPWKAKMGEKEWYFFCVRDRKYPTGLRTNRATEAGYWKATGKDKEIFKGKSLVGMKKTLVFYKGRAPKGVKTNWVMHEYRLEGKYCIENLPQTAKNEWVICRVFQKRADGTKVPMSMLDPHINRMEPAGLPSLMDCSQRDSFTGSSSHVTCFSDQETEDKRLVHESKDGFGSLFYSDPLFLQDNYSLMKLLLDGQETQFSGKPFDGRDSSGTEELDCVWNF
# How it was run: as §1
# GST-NAP(1-166) = target: T8, GST-NAP(1-166) (Arabidopsis thaliana, UniProt O49255 1-166); details: protein: recombinant; tags: GST; chain copies: 2; dsDNA, one strand shown
# T8 sequence: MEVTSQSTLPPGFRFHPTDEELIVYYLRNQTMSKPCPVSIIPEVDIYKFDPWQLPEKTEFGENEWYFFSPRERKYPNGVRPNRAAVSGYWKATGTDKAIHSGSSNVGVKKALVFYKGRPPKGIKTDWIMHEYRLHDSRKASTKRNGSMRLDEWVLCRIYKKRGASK
# How it was run: as §1
# GST-NST2(1-184) = target: T9, GST-NST2(1-184) (Arabidopsis thaliana, UniProt Q9M274 1-184); details: protein: recombinant; tags: GST; chain copies: 2; dsDNA, one strand shown
# T9 sequence: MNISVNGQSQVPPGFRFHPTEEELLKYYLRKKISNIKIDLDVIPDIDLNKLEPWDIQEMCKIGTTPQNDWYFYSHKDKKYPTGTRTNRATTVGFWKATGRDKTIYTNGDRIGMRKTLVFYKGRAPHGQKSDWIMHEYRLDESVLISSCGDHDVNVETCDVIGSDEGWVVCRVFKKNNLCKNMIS
# How it was run: as §1
# GST-ANAC092(1-176) = target: T10, GST-ANAC092(1-176) (Arabidopsis thaliana, UniProt Q9FKA0 1-176); details: protein: recombinant; tags: GST; chain copies: 2; dsDNA, one strand shown
# T10 sequence: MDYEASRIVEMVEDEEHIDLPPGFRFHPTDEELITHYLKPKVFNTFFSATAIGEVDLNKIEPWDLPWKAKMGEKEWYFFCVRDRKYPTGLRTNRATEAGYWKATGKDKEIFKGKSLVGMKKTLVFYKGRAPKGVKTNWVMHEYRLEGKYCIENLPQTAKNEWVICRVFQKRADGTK
# How it was run: as §1
# Sequence of GST-NTL6(1-168) (Q9SCK6 1-168): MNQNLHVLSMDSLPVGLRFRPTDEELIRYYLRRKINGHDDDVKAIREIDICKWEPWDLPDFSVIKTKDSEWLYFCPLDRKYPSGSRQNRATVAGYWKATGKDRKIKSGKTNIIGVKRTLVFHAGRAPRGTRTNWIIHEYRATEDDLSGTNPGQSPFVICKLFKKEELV
# Sequence of GST-WRKY1(266-371) (Q9SI37 266-371): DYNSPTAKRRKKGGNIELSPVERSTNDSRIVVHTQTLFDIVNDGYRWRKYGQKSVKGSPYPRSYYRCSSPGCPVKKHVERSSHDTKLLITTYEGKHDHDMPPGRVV
sequence,measurement,setting,value
TCTGGTCA,binding signal,GST-VND3 NAC domain,0.059 E-score
same,binding signal,GST-WRKY1(266-371),0.455 E-score
AAGTCTTC,binding signal,GST-NTL6(1-168),0.204 E-score
same,binding signal,GST-ANAC019 NAC domain,0.052 E-score
same,binding signal,GST-ANAC055(1-171),0.0748 E-score
same,binding signal,GST-ATAF1 NAC domain,0.0685 E-score
same,binding signal,GST-NTL8 NAC domain,0.0771 E-score
same,binding signal,GST-VND3 NAC domain,0.123 E-score
same,binding signal,GST-VND7 NAC domain,0.0783 E-score
same,binding signal,GST-WRKY1(266-371),0.429 E-score
ATAGTCAA,binding signal,GST-ANAC055(1-171),0.122 E-score
same,binding signal,GST-ATAF1 NAC domain,0.263 E-score
same,binding signal,[1],0.12 E-score
same,binding signal,GST-NAP(1-166),0.0851 E-score
same,binding signal,GST-NST2(1-184),0.146 E-score
same,binding signal,GST-VND3 NAC domain,0.211 E-score
same,binding signal,GST-VND7 NAC domain,0.12 E-score
same,binding signal,GST-WRKY1(266-371),0.473 E-score
AGTCAACT,binding signal,GST-ANAC019 NAC domain,0.183 E-score
same,binding signal,GST-ATAF1 NAC domain,0.0655 E-score
same,binding signal,GST-VND3 NAC domain,0.0667 E-score
same,binding signal,GST-VND7 NAC domain,0.0783 E-score
same,binding signal,GST-WRKY1(266-371),0.486 E-score
AAAGTCGT,binding signal,GST-ANAC019 NAC domain,0.29 E-score
same,binding signal,GST-ANAC055(1-171),0.271 E-score
same,binding signal,GST-ATAF1 NAC domain,0.258 E-score
same,binding signal,GST-NAP(1-166),0.132 E-score
same,binding signal,GST-NST2(1-184),0.13 E-score
same,binding signal,GST-VND3 NAC domain,0.145 E-score
same,binding signal,GST-VND7 NAC domain,0.176 E-score
same,binding signal,GST-WRKY1(266-371),0.429 E-score
AATGGTCA,binding signal,GST-NTL6(1-168),0.0526 E-score
same,binding signal,GST-VND3 NAC domain,0.0734 E-score
same,binding signal,GST-WRKY1(266-371),0.434 E-score
GTGGTCAA,binding signal,GST-ANAC092(1-176),0.0557 E-score
same,binding signal,GST-ANAC055(1-171),0.113 E-score
same,binding signal,GST-ATAF1 NAC domain,0.135 E-score
same,binding signal,GST-VND3 NAC domain,0.0872 E-score
same,binding signal,GST-WRKY1(266-371),0.489 E-score
CTTGACTC,binding signal,GST-ANAC092(1-176),0.0601 E-score
same,binding signal,GST-ATAF1 NAC domain,0.0754 E-score
same,binding signal,GST-VND3 NAC domain,0.0677 E-score
same,binding signal,GST-WRKY1(266-371),0.466 E-score
AGGTCAAA,binding signal,GST-NTL6(1-168),0.0901 E-score
same,binding signal,GST-ANAC055(1-171),0.0973 E-score
same,binding signal,GST-ATAF1 NAC domain,0.0548 E-score
same,binding signal,GST-VND3 NAC domain,0.062 E-score
same,binding signal,GST-VND7 NAC domain,0.0735 E-score
same,binding signal,GST-WRKY1(266-371),0.482 E-score
ATTGACTA,binding signal,GST-ANAC092(1-176),0.0863 E-score
same,binding signal,GST-ANAC055(1-171),0.18 E-score
same,binding signal,GST-ATAF1 NAC domain,0.259 E-score
same,binding signal,[1],0.153 E-score
same,binding signal,GST-NAP(1-166),0.0723 E-score
same,binding signal,GST-NST2(1-184),0.182 E-score
same,binding signal,GST-VND3 NAC domain,0.228 E-score
same,binding signal,GST-WRKY1(266-371),0.466 E-score
ACACGGCT,binding signal,GST-ANAC092(1-176),0.181 E-score
same,binding signal,GST-ANAC019 NAC domain,0.418 E-score
same,binding signal,GST-ANAC055(1-171),0.347 E-score
same,binding signal,GST-ATAF1 NAC domain,0.264 E-score
same,binding signal,[1],0.335 E-score
same,binding signal,GST-NAP(1-166),0.194 E-score
same,binding signal,GST-VND3 NAC domain,0.348 E-score
same,binding signal,GST-VND7 NAC domain,0.321 E-score
GGATTGAC,binding signal,GST-ANAC092(1-176),0.0627 E-score
same,binding signal,GST-NTL6(1-168),0.0579 E-score
same,binding signal,GST-ANAC019 NAC domain,0.102 E-score
same,binding signal,GST-ANAC055(1-171),0.0598 E-score
same,binding signal,GST-NAP(1-166),0.0556 E-score
same,binding signal,GST-NST2(1-184),0.12 E-score
same,binding signal,GST-VND3 NAC domain,0.094 E-score
same,binding signal,GST-WRKY1(266-371),0.459 E-score
TGGTCAAA,binding signal,GST-ANAC092(1-176),0.0858 E-score
same,binding signal,GST-ATAF1 NAC domain,0.062 E-score
same,binding signal,[1],0.0538 E-score
same,binding signal,GST-VND3 NAC domain,0.118 E-score
same,binding signal,GST-WRKY1(266-371),0.491 E-score
CATGGTCA,binding signal,GST-VND3 NAC domain,0.0588 E-score
same,binding signal,GST-WRKY1(266-371),0.443 E-score
AATAGTCA,binding signal,GST-ANAC055(1-171),0.0507 E-score
same,binding signal,GST-ATAF1 NAC domain,0.061 E-score
same,binding signal,[1],0.113 E-score
same,binding signal,GST-NST2(1-184),0.0657 E-score
same,binding signal,GST-VND3 NAC domain,0.178 E-score
same,binding signal,GST-VND7 NAC domain,0.143 E-score
same,binding signal,GST-WRKY1(266-371),0.413 E-score
